Test results reported in the supplement of paper PMC8387472.

How the values were obtained:
Settings in all cases: mESC; 2uM; 72 h treatment, harvest day 5
Kenpaullone = compound: O=C1Cc2c([nH]c3ccc(Br)cc23)-c2ccccc2N1 [Kenpaullone]; experiment: fraction of microhomology deletions among edited reads; higher = more MH deletions
Genistein = compound: O=c1c(-c2ccc(O)cc2)coc2cc(O)cc(O)c12 [Genistein]; experiment: as above
[1] = compound: O=c1cc(N2CCOCC2)oc2c(-c3ccc4c(c3)OCCO4)csc12; experiment: as above
Mercaptopurine (6-MP) = compound: S=c1[nH]cnc2nc[nH]c12 [Mercaptopurine (6-MP)]; experiment: as above
[2] = compound: S=c1nc[nH]c2nc[nH]c12 [6-Mercaptopurine (6-MP) Monohydrate]; experiment: as above
[3] = compound: CC(=O)O/N=C1\C(=O)N(Cc2cc(Cl)ccc2Cl)c2ccc(Cl)cc21; experiment: fraction of 1-bp insertions among edited reads; higher = more 1-bp insertion outcomes
[4] = compound: CC(C)(C#N)c1ccc(N2C(=O)OCc3cnc4ccc(-c5cnc6ccccc6c5)cc4c32)cc1; experiment: as above
[5] = compound: CCCCOc1c(C(=O)c2c(F)cc(C)cc2F)c[nH]c2nncc1-2; experiment: as above
[6] = compound: CCN1CCN(CC(=O)Nc2ccc(-c3cccc4c(=O)cc(N5CCOCC5)oc34)c3sc4ccccc4c23)CC1; experiment: as above
[7] = compound: CCc1c2c(nc3ccc(OC(=O)N4CCC(N5CCCCC5)CC4)cc13)-c1cc3c(c(=O)n1C2)COC(=O)[C@]3(O)CC [Irinotecan HCl Trihydrate]; experiment: as above
[8] = compound: CCn1c(=O)c(-c2ccc(Cl)cc2Cl)cc2cnc(Nc3ccc(N4CCNCC4)c(F)c3)nc21; experiment: as above
[9] = compound: CNc1ccc([N+](=O)[O-])c(Nc2ccc3[nH]ncc3c2)n1; experiment: as above
Rifapentine = compound: CO[C@H]1/C=C/O[C@@]2(C)Oc3c(C)c(O)c4c(O)c(c(/C=N/N5CCN(C6CCCC6)CC5)c(O)c4c3C2=O)NC(=O)/C(C)=C\C=C\[C@H](C)[C@H](O)[C@@H](C)[C@@H](O)[C@@H](C)[C@H](OC(C)=O)[C@@H]1C [Rifapentine]; experiment: as above
[10] = compound: COc1ccccc1-c1cc(Nc2cccc(CS(N)(=O)=O)c2)ncn1; experiment: as above
[11] = compound: C[C@@H]1CN(CC(=O)Nc2ccc3c(c2)Cc2cccc(-c4cc(=O)cc(N5CCOCC5)o4)c2S3)C[C@H](C)O1; experiment: as above
[12] = compound: Cc1cc(C)nc(SCC(=O)Nc2ncc(Cc3cccc4ccccc34)s2)n1; experiment: as above
[13] = compound: Cc1ccc(C(=O)NCCCCCC(=O)Nc2ccccc2N)cc1; experiment: as above
[14] = compound: Cc1cccc(CC(=O)N2CCc3c2ccc(-c2cn(C)c4ncnc(N)c24)c3F)n1; experiment: as above
[15] = compound: NC(=O)c1ccc2nc(-c3ccc(Oc4ccc(Cl)cc4)cc3)[nH]c2c1 [Chk 2 inhibitor II (BML-277)]; experiment: as above
Tucidinostat (Chidamide) = compound: Nc1cc(F)ccc1NC(=O)c1ccc(CNC(=O)/C=C/c2cccnc2)cc1 [Tucidinostat (Chidamide)]; experiment: as above

Target | fraction of microhomology deletions among edited reads (Kenpaullone) | fraction of microhomology deletions among edited reads (Genistein) | fraction of microhomology deletions among edited reads [1] | fraction of microhomology deletions among edited reads (Mercaptopurine (6-MP)) | fraction of microhomology deletions among edited reads [2] | fraction of 1-bp insertions among edited reads [3] | fraction of 1-bp insertions among edited reads [4] | fraction of 1-bp insertions among edited reads [5] | fraction of 1-bp insertions among edited reads [6] | fraction of 1-bp insertions among edited reads [7] | fraction of 1-bp insertions among edited reads [8] | fraction of 1-bp insertions among edited reads [9] | fraction of 1-bp insertions among edited reads (Rifapentine) | fraction of 1-bp insertions among edited reads [10] | fraction of 1-bp insertions among edited reads [11] | fraction of 1-bp insertions among edited reads [12] | fraction of 1-bp insertions among edited reads [13] | fraction of 1-bp insertions among edited reads [14] | fraction of 1-bp insertions among edited reads [15] | fraction of 1-bp insertions among edited reads (Tucidinostat (Chidamide))
3.0 (DMSO control at this site: 1-bp insertion 0.109, MH deletion 0.149, edited 0.09) TGCTAGCGCCCCCACAAAGCGGACCAGCCAGCACTATAGGGAATAAGGCCAACTTGCACCC | 0.194 | 0.196 | 0.162 | 0.168 | 0.254 | 0.126 | 0.122 | 0.16 | 0.0557 | 0.111 | 0.126 | 0.124 | 0.133 | 0.13 | 0.244 | 0.144 | 0.112 | 0.15 | 0.121 | 0.123
15.0 GCGCCTCCAATGACCCAGTGGGATCCTACTCCATAATGGGATCCTGGGGATTCCTCGCTCC |  | 0.299 |  |  | 0.339 | 0.254 | 0.168 |  |  |  |  |  | 0.167 |  |  | 0.185 | 0.19 |  |  | 0.158
17.0 (DMSO control at this site: 1-bp insertion 0.112, MH deletion 0.348, edited 0.058) CCATAGCGCGATAAATATGACGGCTCATCCTGTATGACGGCTCATCCTGTATCAACTGTCC | 0.377 | 0.409 | 0.342 | 0.422 | 0.393 | 0.12 | 0.143 | 0.145 | 0.0756 | 0.161 | 0.166 | 0.165 | 0.136 | 0.158 | 0.354 | 0.14 | 0.15 | 0.124 | 0.14 | 0.168
45.0 (DMSO control at this site: 1-bp insertion 0.017, MH deletion 0.666, edited 0.101) TTACACAGCATGAACTGCTAGGTGATGATGTCAGATTCGGTTTTACTAACTTCTCCAAAAA | 0.561 | 0.601 | 0.67 | 0.614 | 0.557 | 0.0284 | 0.0222 | 0.0249 | 0.016 | 0.0413 | 0.0237 | 0.0246 | 0.0255 | 0.037 | 0.0735 | 0.0352 | 0.0235 | 0.0353 | 0.0266 | 0.0198
1.0 (DMSO control at this site: 1-bp insertion 0.521, MH deletion 0.323, edited 0.141) GTGTCACAGTGCACGAGTGACGGGATAATGTGCTGACAGGTAATTGATAGGCTTCCAACTT | 0.197 | 0.286 | 0.276 | 0.227 | 0.218 | 0.514 | 0.557 | 0.595 | 0.243 | 0.586 | 0.545 | 0.665 | 0.573 | 0.628 | 0.8 | 0.594 | 0.577 | 0.588 | 0.594 | 0.605
33.0 (DMSO control at this site: 1-bp insertion 0.008, MH deletion 0.771, edited 0.112) CATTAAGAGCAGCTGCCGGCCCCCAAGTGGACAGAGCTGGCCCTGCTGATTCAACAGTGCA | 0.726 | 0.732 | 0.737 | 0.699 | 0.692 | 0.0218 | 0.021 | 0.0356 | 0.018 | 0.0322 | 0.0229 | 0.0311 | 0.0305 | 0.0177 | 0.036 | 0.0245 | 0.0214 | 0.0211 | 0.0295 | 0.0189
28.0 (DMSO control at this site: 1-bp insertion 0.035, MH deletion 0.77, edited 0.142) TGGTTCTTCCTTTGTAGAGAGTGTTCATCTGGGAATCTGGGACTTGGATGAGACAATCATT | 0.736 | 0.784 | 0.818 | 0.718 | 0.693 | 0.0335 | 0.0355 | 0.0391 | 0.0168 | 0.0322 | 0.029 | 0.0402 | 0.0344 | 0.0432 | 0.078 | 0.0369 | 0.0388 | 0.0456 | 0.0349 | 0.0493
5.0 (DMSO control at this site: 1-bp insertion 0.214, MH deletion 0.567, edited 0.105) CGCTGACCCGAGACCTACGCGAACCGAAATCGGCGACCGGTGCGCAAGCAGGGCTGGCGTC | 0.523 | 0.604 | 0.61 | 0.507 | 0.498 | 0.204 | 0.198 | 0.226 | 0.0634 | 0.239 | 0.179 | 0.261 | 0.208 | 0.267 | 0.477 | 0.232 | 0.217 | 0.252 | 0.208 | 0.257
47.0 (DMSO control at this site: 1-bp insertion 0.095, MH deletion 0.585, edited 0.118) GAGTGGTCCCGAGCCAGGAACTGTGTGTGTTGCAGGGGGGCAGTAACTCCCCAACTCCCTC | 0.486 | 0.508 | 0.554 | 0.46 | 0.401 | 0.0999 | 0.09 | 0.121 | 0.0733 | 0.118 | 0.0775 | 0.106 | 0.102 | 0.0993 | 0.269 | 0.0938 | 0.12 | 0.0914 | 0.0791 | 0.14
